# Assay results reported in PMC4336329 (PLoS ONE, 2015).
# In all, about 310,000 compounds went through this assay and about 14,000 (4.5%) showed an effect of 50% or more. Effects have a minus sign here. This is one part of a sample in which strong results are shown more often than they occur.
# Target: human ether-à-go-go-related gene (hERG) potassium channel (human, UniProt Q12809)
# Test: primary screen, population patch clamp on CHO cells stably expressing hERG; higher = less effect of the substance
# 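Note: peak tail current of the secondary pulse compared with the same well before compound.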
# Sequence of human ether-à-go-go-related gene (hERG) potassium channel (Q12809 whole entry, looked up): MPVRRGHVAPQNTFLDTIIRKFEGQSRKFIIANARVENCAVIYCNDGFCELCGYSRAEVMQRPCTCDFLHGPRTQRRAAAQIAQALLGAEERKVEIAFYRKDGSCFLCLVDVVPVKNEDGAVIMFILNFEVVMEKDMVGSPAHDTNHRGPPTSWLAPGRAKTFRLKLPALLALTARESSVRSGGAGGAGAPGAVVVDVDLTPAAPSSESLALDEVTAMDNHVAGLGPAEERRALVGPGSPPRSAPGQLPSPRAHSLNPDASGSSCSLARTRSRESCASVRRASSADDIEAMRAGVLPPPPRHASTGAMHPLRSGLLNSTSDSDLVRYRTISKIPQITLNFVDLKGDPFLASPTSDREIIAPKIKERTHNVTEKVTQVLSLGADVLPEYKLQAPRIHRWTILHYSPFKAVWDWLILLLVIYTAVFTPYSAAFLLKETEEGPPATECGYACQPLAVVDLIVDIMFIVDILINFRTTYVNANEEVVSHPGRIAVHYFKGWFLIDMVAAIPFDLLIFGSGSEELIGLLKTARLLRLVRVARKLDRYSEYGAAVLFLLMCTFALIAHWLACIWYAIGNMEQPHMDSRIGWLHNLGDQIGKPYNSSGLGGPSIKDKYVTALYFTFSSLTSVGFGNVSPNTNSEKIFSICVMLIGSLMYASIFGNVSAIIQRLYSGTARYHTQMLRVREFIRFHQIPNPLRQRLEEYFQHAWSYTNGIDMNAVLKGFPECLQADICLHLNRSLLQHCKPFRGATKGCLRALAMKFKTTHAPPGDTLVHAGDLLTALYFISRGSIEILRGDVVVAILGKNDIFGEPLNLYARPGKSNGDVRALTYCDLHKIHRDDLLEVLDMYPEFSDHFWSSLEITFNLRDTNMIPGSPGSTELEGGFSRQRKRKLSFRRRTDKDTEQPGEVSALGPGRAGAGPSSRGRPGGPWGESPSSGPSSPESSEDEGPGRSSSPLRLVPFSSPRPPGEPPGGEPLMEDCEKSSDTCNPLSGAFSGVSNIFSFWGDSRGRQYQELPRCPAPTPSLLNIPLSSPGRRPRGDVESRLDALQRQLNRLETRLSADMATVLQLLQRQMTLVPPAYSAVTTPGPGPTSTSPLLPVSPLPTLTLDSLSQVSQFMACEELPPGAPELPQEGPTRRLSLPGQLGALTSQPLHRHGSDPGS
row,SMILES,"hERG current change (%, negative = inhibition) at 10uM [%]"
1,CSc1ccccc1NC(=S)N/N=C/c1cccn1Cc1ccc(F)cc1,-6.67
2,Cc1ccc(C(=O)Nc2cccc(C(F)(F)F)c2)cc1Nc1cnccn1,-38.4
3,Cc1ccc(C(=O)OCC(=O)N(C)c2ccccc2)cc1C,-9.59
4,CCCCC(=O)Nc1ccc(NC(=O)c2ccco2)cn1,10.1
5,O=C(Nc1cccc(F)c1)c1cc(S(=O)(=O)N2CCOCC2)ccc1N1CCCC1,-34.2
6,COc1ccc(Nc2nc(N)nc(CSC(=S)N3CCCCC3)n2)cc1,0.179
7,COc1ccc(Cl)c(NCCC(=O)O)c1,15.5
8,CCn1c2ccccc2c2cc(/C=N/n3c(C)nnc3C)ccc21,-25
9,CCOc1ccc(NC(=O)COc2ccc(C(=O)N3CCC(C(N)=O)CC3)cc2OC)cc1,9.91
10,O=C(CN(c1ccccc1)S(=O)(=O)c1ccccc1)N1CCN(Cc2ccc3c(c2)OCO3)CC1,-33.4
11,Cc1noc(C)c1COc1cccc(C(=O)NCc2ccccc2Cl)c1,-11.3
12,O=c1c(-c2ccc(O)cc2O)coc2cc(O)cc(O)c12,-4.59
13,O=C(CN1CCN(CC(=O)c2ccc(F)cc2)CC1)Nc1ccccc1Cl,-68.9
14,COCCn1c(-c2ccc(C#N)cc2)nc2c1c(=O)[nH]c(=O)n2Cc1ccccc1,-33.9
15,CC(C)c1ccc(S(=O)(=O)N2CCN(C(C)C(=O)N3CCCC3)CC2)cc1 (stereo not drawn),-11.8
16,CCc1ccccc1NC(=O)COc1ccc2c(c1)OCO2,-4.6
17,CCc1csc(CCNC(=O)C2CCC(=O)N(CCc3cccc(F)c3)C2)n1 (stereo not drawn),-13.4
18,Cc1cccc(CN2CCN(C(=O)Cc3ccccc3)CC2)c1.O=C(O)C(=O)O,4.99
19,Cc1ccc(CNC(=O)CCC2CCCN(Cc3cc4ccccc4o3)C2)o1 (stereo not drawn),-69.2
20,COc1ccc(N(C(C)C(=O)N/N=C/c2cccnc2)S(C)(=O)=O)cc1 (stereo not drawn),-3.44
21,c1ccc2c(OCCCCN3CCCC3)cccc2c1,-27.1
22,COc1ccc(-c2cc(C(=O)N3CCN(c4ncccn4)CC3)c3ccccc3n2)cc1,-33.4
23,CCc1ccc2nc(N(CCCN(C)C)C(=O)c3ccc(S(=O)(=O)N4CCCC4)cc3)sc2c1.Cl,-67.7
24,Cc1ccc(N(CC(=O)NCc2ccc(F)cc2)S(=O)(=O)c2c(C)nn(C)c2C)cc1,-24.5
25,CCC(=O)Nc1nc2ccccc2n1CCN1CCOCC1,16.2
26,CCOC(=O)C1CCN(C(=O)CSc2cc(=O)n(CC)c3ccccc23)CC1,-29.4

row,SMILES,"hERG current change (%, negative = inhibition) at 10uM [%]"
1,COc1ccccc1NC(=S)N(CCCN(C)C)Cc1cc2cc3c(cc2[nH]c1=O)OCO3,33.3
2,COCCSc1nnc(NS(=O)(=O)c2ccc(F)cc2)s1,3.84
3,COc1ccc(N(CC(=O)NC2CCCCC2)C(=O)CCCC(=O)Nc2ccccn2)cc1,-65.9
4,O=C(C(=O)N1CCN(c2ccccc2)CC1)c1c[nH]c2ccccc12,4.09
5,COC(=O)c1ccc(CNC(=O)/C=C/c2cc([N+](=O)[O-])ccc2OC(F)F)cc1,6.89
6,CCOc1nc(NCCN2CCOCC2)nc(Nc2ccc([N+](=O)[O-])cc2)n1,-93.1
7,Cc1cc(C)cc(N(CC(=O)Nc2cc(C)ccc2C)S(=O)(=O)c2c(C)[nH]c(=O)[nH]c2=O)c1,5.03
8,COCCn1c(SCC(=O)N2CC(=O)Nc3ccccc32)nc2ccccc2c1=O,-26.9
9,COCCn1c(SC(C)C(=O)NCC2CCCO2)nc2scc(-c3ccc(F)cc3)c2c1=O (stereo not drawn),-66.5
10,COc1ccccc1Nc1nc(N)nc(CN2CCN(c3ccccc3F)CC2)n1,-35.9
11,O=C(CCN1C(=O)c2ccccc2C1=O)NNC(=O)c1ccc(Cl)cc1Cl,6.82
12,CCC(=O)N/N=c1/sc2ccccc2n1C,13.9
13,O=C(NCCCN1CCC(Cc2ccccc2)CC1)C1CCC(=O)N1C1CCCC1 (stereo not drawn),6.52
14,NC(=O)c1ccccc1NC(=O)/C=C/c1c(Cl)cccc1Cl,-31.3
15,N#CC1(NC(=O)CSc2nc3ccccc3s2)CCCCC1,-15.7
16,COc1ccc(N(C(=O)c2ccc(S(=O)(=O)N3CCCC3)cc2)C2C=CS(=O)(=O)C2)cc1 (stereo not drawn),-31.9
17,Cc1cc2c(N=NC(=O)C3CC3c3ccccc3)c(O)[nH]c2cc1Br (stereo not drawn),0.687
18,O=C(NCCc1nc2ccccc2[nH]1)c1ccc(Cl)c([N+](=O)[O-])c1,-56.2
19,CCC(=O)c1cc(F)ccc1OCC(=O)N1CCN(c2ccc(F)cc2)CC1,-72.1
20,COc1ccc(-c2nn(-c3ccccc3C)cc2CNCCc2cnc[nH]2)cc1F,-70.6
21,O=C(CCCN1C(=O)c2cccnc2Oc2ccc(Cl)cc21)N1CCCCC1,-9.27
22,COC(C/C=C\C(=O)[C@H](C)OCc1ccccc1)OC,9.66
23,O=C(C1COc2ccccc2O1)N1CCN(c2nc3ccc([N+](=O)[O-])cc3s2)CC1 (stereo not drawn),-29.8
24,O=C1CCN(Cc2ccccc2)CCN1[C@H](CSc1ccccc1)Cc1ccccc1,-72.1
25,CN(Cc1ccon1)C(=O)C1CCC(=O)N(Cc2ccc(Cl)cc2)C1 (stereo not drawn),-40.9
